High-throughput results as filed in PubChem BioAssay.
CtBP-E1A blk: inhibitors of CtBP/E1A interaction. AlphaScreen GST-E1A/His-CtBP binding, 1536-well; hits give low values. activity change, % (concentration not given with the values). 340,000 tested, 0.49% active; in the data active = activity change below about -65%; inconclusive = mostly about -30% to -63%; note: % is set by controls: 0 for no effect and ±100 for the full control effect
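GST-E1A and His-tagged CtBP (125 nM each as 5X stock) were preincubated with pin-transferred compound for 2 h at 37 °C in the dark, then glutathione donor and nickel acceptor beads were added for 1 h before AlphaScreen reading.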
Six1-Eya2 blk: blocks human Six1 binding to Eya2 | activity change, % (concentration not given with the values) | AlphaScreen GST-Six1/His-Eya2 binding, biochemical; hits give low values | 360,000 tested, 0.56% active | AID 651725; in the data active = activity change below about -65%; inconclusive = mostly about -30% to -63%; note: % is set by controls: 0 for no effect and ±100 for the full control effect
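Homogeneous AlphaScreen proximity assay pairing GST-Six1 with His-tagged Eya2 (added as 5X mix: 250 nM and 500 nM) in 50 mM Tris pH 8.0, 300 mM NaCl, 1 mM TCEP. Glutathione donor and nickel acceptor beads; 1 h, 37 °C, dark.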
Gal4-VP16 FLuc: inhibits Gal4-VP16 luciferase reporter, ROR gamma counter-screen | 310,000 tested, 3.5% active | AID 2546 | Potency, µM (doses to about 53.6 µM), without a hit: top-dose activity, negative = inhibition, hits mostly inhibitors | Drosophila S2 Gal4-VP16 UAS-luciferase, luminescence, 20 h;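 note: Gal4-VP16 expression switched on by copper sulfate through the metallothionein promoter; potency is the fitted concentration of half-maximal effect; % is set by controls: 0 for no effect and ±100 for the full control effect; nearly all actives have a fitted effect of over 50% in size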
RORgamma inh: inhibitors of mouse ROR gamma transcriptional activity. Potency, µM (series often up to 53.6 µM), inactives show top-dose activity change, negative = inhibition, usual class: inhibitors. 310,000 tested, 5.4% active. Drosophila S2 Gal4-RORgamma UAS-luciferase reporter, 20 h. P51450. AID 2551; note: potency is the fitted concentration of half-maximal effect; % is set by controls: 0 for no effect and ±100 for the full control effect; nearly all actives have a fitted effect of over 60% in size
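Luciferase reporter read in Schneider cells carrying Gal4-RORγ (mouse) and UAS-Photinus luciferase; cells given compound 1 h before 700 uM copper sulfate induction, then incubated 20 h at ambient temperature.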
CBFb RUNX1 block: blocks binding between human CBF-beta and RUNX1; Q01196+Q13951; AlphaScreen CBFb-His/RUNX1-biotin binding, biochemical; Potency, µM (series often up to 59.8 µM), inactives show at the highest dose activity, negative = inhibition, most hits filed as inhibitors; 230,000 tested, under 10 active; AID 1477; note: % of control where 0% means no effect
Target sequence (Q01196 whole entry, looked up): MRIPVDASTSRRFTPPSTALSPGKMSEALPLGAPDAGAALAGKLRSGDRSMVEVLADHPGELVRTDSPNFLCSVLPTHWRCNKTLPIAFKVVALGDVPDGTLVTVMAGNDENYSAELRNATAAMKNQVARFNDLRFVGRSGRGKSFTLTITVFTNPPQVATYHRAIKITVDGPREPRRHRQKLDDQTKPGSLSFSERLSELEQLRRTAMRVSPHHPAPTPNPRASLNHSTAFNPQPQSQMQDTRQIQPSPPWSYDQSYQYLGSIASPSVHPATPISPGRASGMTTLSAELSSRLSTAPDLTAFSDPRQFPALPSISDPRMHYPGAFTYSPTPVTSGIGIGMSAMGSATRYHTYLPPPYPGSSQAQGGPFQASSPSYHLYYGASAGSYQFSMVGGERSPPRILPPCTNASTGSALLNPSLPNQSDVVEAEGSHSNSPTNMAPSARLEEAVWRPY
Target sequence (Q13951 whole entry, looked up): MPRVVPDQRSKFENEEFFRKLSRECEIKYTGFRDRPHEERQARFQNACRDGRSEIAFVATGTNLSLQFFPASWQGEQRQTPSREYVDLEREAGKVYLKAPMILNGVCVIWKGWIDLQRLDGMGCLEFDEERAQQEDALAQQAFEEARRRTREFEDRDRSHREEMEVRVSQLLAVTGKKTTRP
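CBFb-His/RUNX1-biotin, 30 nM each, preincubated 20 min RT; compound 15 min RT; Ni + streptavidin beads 50 ng each, 90 min RT; AlphaScreen read.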
MBNL1 CUG block: blocks human MBNL1 binding to CUG repeat RNA; TR-FRET MBNL1-His/biotin-(CUG)12 binding, 665/545 ratio; Potency, µM (doses to about 57.5 µM), for the others: at the top dose activity change, negative = inhibition, hits mostly inhibitors; 280,000 tested, 0.036% active; AID 2675; active = well fitted inhibition curve with a large enough effect in the signal ratio, with a control signal flat, not every such curve was filed as active; inconclusive = small, poorly fitted or top-dose-only effect, or effect the other way, or a change in a side signal; inactive = no such curve, though single readings can be large or run the other way; the % refers to the signal ratio; note: potency is the fitted concentration of half-maximal effect; % is set by controls: 0 for no effect and ±100 for the full control effect
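His-tagged MBNL1 binding to biotinylated (CUG)12 RNA was measured by TR-FRET using terbium anti-His antibody (0.055 ng/ul final) and streptavidin-XL665 (5 nM final). Compounds were titrated 92 nM to 58 uM; 60 min at room temperature.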
* hit, by the source's call; u = inconclusive; x = no result given; [ ] = another dose, or the depositor's remark. Sampled rows, rich in hits. Any-hit rate of the full collection: about 5.5%. Unless noted, calls come from the whole dose curve; as a rule, active = well fitted curve in the direction sought with a large enough effect; inconclusive = small, poorly fitted or top-dose-only effect, or another doubt; inactive = no such curve, though single readings can be large; an effect the other way counts as inactive or inconclusive.

SMILES	CtBP-E1A blk	Six1-Eya2 blk	Gal4-VP16 FLuc	RORgamma inh	CBFb RUNX1 block	MBNL1 CUG block
CC1CCCCC1NC(=S)NC(=O)c1ccccc1Cl (configuration not stated)	-8	12	x	x	x	x
CC(=O)Nc1nnc(-c2ccccn2)o1	-2	-19	0%	12%	13%	-11%
Cc1ccc([C@H]2C[C@H](n3cc(-c4ccc(F)cc4)nn3)[C@@H](O)CN2CC2CCCCC2)cc1	0	9	x	x	x	x
C[C@@H]1CN([C@@H](C)CO)C(=O)CCCn2nncc2CO[C@H]1CN(C)C(=O)Cc1ccccc1	0	-1	x	x	x	x
Cc1nn2c(=O)cc(CSc3nc4ccccc4[nH]3)nc2s1	-4	3	-11%	4µM*	13%	-16%
COc1ccc(-c2cn(-c3ccc(C)c(C)c3)c(=S)[nH]2)cc1OC	-17	u	13µM*	u	x	-1%
COc1ccc(CN2CCN(C(=O)CC(C)C)CC2)c(OC)c1OC	14	0	3%	-1%	0%	2%
COc1ccc(OC)c(C2=Nn3c(nnc3-c3cccc(OC)c3OC)SC2)c1	x	x	0%	-1%	-2%	x
O=C(N/N=C/c1cccc2cccnc12)c1ccccc1O	x	-92*	0.79µM*	0.35µM*	u	u
Cc1ccc(OCCNC(=O)c2cncc(Br)c2)cc1C	4	0	-2%	19%	7%	6%
CCOC(=O)C1=C(c2ccccc2)NC(=S)NC1c1ccc(C)c([N+](=O)[O-])c1 (configuration not stated)	-3	-10	11µM*	u	-7%	x
O=C(N/N=C/C=C/c1ccccc1[N+](=O)[O-])c1cc(-c2ccccc2)n[nH]1	-16	-22	14µM*	7.1µM*	-18%	u
CCOC(=O)c1c(NC(=O)C2=C(C)NC(=S)NC2c2ccc(CC)cc2)sc(C)c1C (configuration not stated)	x	x	7.9µM*	3.5µM*	1%	18%
COc1ccc(NC(=S)NC(=O)/C=C/c2ccco2)c(OC)c1	-23	-21	13µM*	13µM*	x	5%
COc1cc(NC(=O)c2ccnn2C)c(OC)cc1Cl	2	-2	-15%	-17%	3%	-8%
O=C(O)CCC(=O)NNC(=O)COc1cccc(Cl)c1	3	6	-7%	-26%	4%	-6%
NC(=S)NN=C(Cc1ccccc1)Cc1ccccc1	2	-16	5µM*	1.4µM*	-7%	-9%
Oc1c(Br)cc(Br)cc1CNc1cccc2cccnc12	x	-27	8.9µM*	14µM*	x	u
CC(OC(=O)[C@@H](NC(=O)c1ccco1)C(C)C)C(=O)Nc1ncc(Cl)cc1Cl (some centres not stated)	-1	-1	x	x	x	x
CC(C)(C)c1ccc(/C=N/Nc2cccc(C(=O)O)c2)cc1	7	-4	6%	7%	0%	4%
C/C(=N\NC(=S)NC(C)C)c1ccc(Cl)s1	4	-13	u	1.1µM*	-3%	-22%
Cc1c(N=C2NC(=O)/C(=C/c3ccc(O)cc3)S2)c(=O)n(-c2ccccc2)n1C	18	-3	u	5µM*	-6%	u
Cc1cc(C)n(-c2nc3sc4c(c3c3nnc(SC(C)C)n23)CC(C)(C)OC4)n1	8	0	x	x	x	x
O=C(O)c1cc2ccc3cccc4ccc(c1)c2c34	x	-7	-5%	2%	x	19%
O=C(CSc1nnc(-c2ccc(O)cc2)n1Cc1ccco1)c1cccs1	-22	-16	0%	0%	-5%	3%
SMILES	CtBP-E1A blk	Six1-Eya2 blk	Gal4-VP16 FLuc	RORgamma inh	CBFb RUNX1 block	MBNL1 CUG block
Cc1cccc(N=Cc2[nH]c3ccc(Br)c(Cl)c3c2O)c1	23	0	u	-18%	-11%	-2%
CCN(CC)S(=O)(=O)c1ccc(C)c(NC(=S)N2CCN(c3ccccn3)CC2)c1	-2	8	9%	14%	x	-3%
COc1ccc(C(=O)NNC(=O)c2ccc3ccccc3c2O)cc1	-2	-1	x	x	x	-4%
COc1ccc(C(=O)c2oc3ccccc3c2N)cc1	13	4	10µM*	1%	-21%	u
O=C(CSc1ccc2ccccc2n1)N/N=C/c1ccc(O)cc1	x	-1	u	u	x	12%
O=C(C1CC1)N1CCc2cc(Br)cc(S(=O)(=O)N3CCN(c4ccccn4)CC3)c21	-6	-2	22µM*	1%	14%	-8%
COc1ccccc1NC(=O)N1CCC(c2nc3ccccc3o2)CC1	-11	-3	-5%[10 µM]	9%	6%	-10%
CCOc1ccccc1CN1CCNC(=O)C1CC(=O)NCc1ccccn1 (configuration not stated)	u	-19	u	11µM*	x	8%
CC1=NN(C(N)=S)C(=O)C1N=Nc1ccc(Cl)cc1Cl (configuration not stated)	x	1	0.63µM*	0.45µM*	x	u
Cc1ccc(-n2c(-c3cc(-c4ccco4)[nH]n3)n[nH]c2=S)c(Br)c1	1	9	-4%	8.9µM*	-8%	5%
CC1CCCC/C1=N\NC(=S)NCCc1ccccc1 (configuration not stated)	-12	-17	1.8µM*	0.35µM*	1%	x
CCc1ccc(O)c(N=Cc2cccc(C)c2O)c1	-10	-1	u	11µM*	-13%	9%
CCCCCc1n[nH]c2c1CCCC2	x	2	-26%	10µM*	-1%	-7%
Cc1cccc(CSc2cccc3cccnc23)c1	-92*	-90*	7.9µM*	4.5µM*	x	9%
O=C(NC1CCCCC1)C1c2ccccc2OCC(=O)N1C1CC1 (configuration not stated)	2	1	x	x	x	x
